Measurements reported in PubChem BioAssay (NCATS).
Inconclusive results are not listed. Where a call stands in place of a potency, no number is given. Active and inactive are the calls of the source. The call rests on the fitted dose curve.

Experiments:
[1] = Primary qHTS for inhibitors of SARS-S pseudo-typed particle cell entry (AID 1479145); conditions: outcome: dose series up to 57.1 µM unless noted; further: nearly all actives have a fitted effect of over 45% in size
[2] = Primary qHTS for Huh7 cytotoxicity: counterscreen for inhibitors of MERS-S pseudotyped particle cell entry (AID 1479147); conditions: outcome: dose series up to 57.1 µM unless noted
[3] = Primary qHTS for inhibitors of MERS-S pseudo-typed particle cell entry (AID 1479149); conditions: outcome: dose series up to 57.1 µM unless noted; further: nearly all actives have a fitted effect of over 60% in size
[4] = Primary qHTS for Vero E6 cytotoxicity: counterscreen for inhibitors of SARS-S pseudo-typed particle cell entry (AID 1479150); conditions: outcome: dose series up to 57.1 µM unless noted
[5] = Cytotoxicity counterscreen for inhibitors of SARS-CoV-2 cell entry (AID 1645845); conditions: outcome: dose series up to 57.1 µM unless noted; further: nearly all actives have a fitted effect of over 50% in size
Summary of the method: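 ATP-content luminescence (ATPLite 1step, 15 min RT) read after 48 h compound exposure of Expi293F cells stably expressing human ACE2; normalized to cells-only wells and media-only wells.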

[6] = Primary qHTS to identify inhibitors of SARS-CoV-2 cell entry (AID 1645846); conditions: SARS-CoV-2 pseudovirus cell entry assay, luminescence; activity change, negative = inhibition: at 57.1 µM (top of the series) unless noted; further: nearly all actives have a fitted effect of over 45% in size
Summary of the method: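 Using luciferase-reporting pseudoviruses carrying Wuhan-Hu-1 spike, the screen tracks entry into stably ACE2-expressing cells over 48 hr. Activity is expressed relative to spike particles versus particles lacking any fusion protein.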

In the case of `FC(F)OC(Cl)C(F)(F)F` (stereo not drawn), the Potency [1] is reported as “inactive”, the Potency [2] is reported as “inactive” and the Potency [3] is reported as “inactive”. The Potency [4] was “inactive” and the Potency [5] was “inactive”.
For `O=C1O[C@H]2[C@H](OC(O)[C@@H]2O)[C@@H]1O` (stereo partly drawn), the Potency [1] was “inactive”, the Potency [2] was “inactive” and the Potency [3] was “inactive”. The Potency [4] was “inactive” and the Potency [5] was “inactive”.
With `C=CCN1CC[C@]23c4c5ccc(O)c4O[C@H]2[C@@H](OCCOCCOCCOCCOCCOCCOCCOC)CC[C@@]3(O)[C@H]1C5` the Potency [1] was “inactive”, the Potency [2] was “inactive” and the Potency [3] was “inactive”. The Potency [4] was “inactive” and the Potency [5] was “inactive”.
With `CC(C)(C)c1ccc2c(S(=O)(=O)O)c(C(C)(C)C)ccc2c1` the Potency [1] was “inactive”, the Potency [2] was “inactive” and the Potency [3] was “inactive”. For the same compound, the Potency [4] was “inactive” and the Potency [5] was “inactive”.
With `CCCCCc1ccc(C)cc1O` the Potency [1] was “inactive”, the Potency [2] was “inactive” and the Potency [3] was “inactive”. The Potency [4] was “inactive” and the Potency [5] was “inactive”.
For `Cc1ncc([N+](=O)[O-])n1CCOC(=O)c1ccccc1`, the Potency [1] was “inactive”, the Potency [2] was “inactive” and the Potency [3] was “inactive”. The Potency [4] was “inactive” and the Potency [5] was “inactive”.
In the case of `CN(Cc1ccccc1)C(=O)[C@H](NC(=O)c1cc2cc(NC(=O)c3ccccc3-c3ccc(C(F)(F)F)cc3)ccc2n1C)c1ccccc1`, the Potency [1] is reported as “inactive”, the Potency [2] is reported as “inactive” and the Potency [3] is reported as “inactive”. For the same compound, the Potency [4] was “inactive” and the Potency [5] was “inactive”.
In the case of `OC[C@H]1O[C@@H](O)[C@H](O)[C@@H](O)[C@@H]1O`, the Potency [1] is reported as “inactive”, the Potency [2] is reported as “inactive” and the Potency [3] is reported as “inactive”. For the same compound, the Potency [4] was “inactive” and the Potency [5] was “inactive”.
In the case of `CC1(C)S[C@@H]2[C@H](NC(=O)[C@H](N)c3ccccc3)C(=O)N2[C@H]1C(=O)OCOC(=O)[C@@H]1N2C(=O)C[C@H]2S(=O)(=O)C1(C)C`, the Potency [1] is reported as “inactive”, the Potency [2] is reported as “inactive” and the Potency [3] is reported as “inactive”. For the same compound, the Potency [4] was “inactive” and the Potency [5] was “inactive”.
In the case of `CCCCC(CC)CCC(CC(C)C)OS(=O)(=O)O` (stereo not drawn), the Potency [1] is reported as “inactive”, the Potency [2] is reported as “inactive” and the Potency [3] is reported as “inactive”. The Potency [4] was “inactive” and the Potency [5] was “inactive”.
For `COC(=O)N[C@H](C(=O)N1CCC[C@H]1c1ncc(-c2ccc3c(c2)O[C@@H](c2ccccc2)n2c-3cc3cc(-c4cnc([C@@H]5CCCN5C(=O)[C@@H](NC(=O)OC)C(C)C)[nH]4)ccc32)[nH]1)C(C)C`, the Potency [1] was “inactive”, the Potency [2] was “inactive” and the Potency [3] was “inactive”. For the same compound, the Potency [4] was “inactive” and the Potency [5] was “inactive”.
In the case of `CCCCCCCCCCCCCCCC(=O)OCC=C(C)C=CC=C(C)C=CC1=C(C)CCCC1(C)C`, the Potency [1] is reported as “inactive”, the Potency [2] is reported as “inactive” and the Potency [3] is reported as “inactive”. For the same compound, the Potency [4] was “inactive” and the Potency [5] was “inactive”.
With `Cn1nnnc1SCC1=C(C(=O)O)N2C(=O)[C@H](NC(=O)C(O)c3ccccc3)C2SC1` (stereo partly drawn) the Potency [1] was “inactive”, the Potency [2] was “inactive” and the Potency [3] was “inactive”. The Potency [4] was “inactive” and the Potency [5] was “inactive”.
In the case of `CC(C)CN(C[C@@H](O)[C@H](Cc1ccccc1)NC(=O)O[C@H]1CCOC1)S(=O)(=O)c1ccc(N)cc1`, the Potency [1] is reported as “inactive”, the Potency [2] is reported as “inactive” and the Potency [3] is reported as “inactive”. The Potency [4] was “inactive” and the Potency [5] was “inactive”.
For `COc1ccc(NC(=O)c2ccc(C(=N)N(C)C)cc2)c(C(=O)Nc2ccc(Cl)cn2)c1`, the Potency [1] was “inactive”, the Potency [2] was “inactive” and the Potency [3] was “inactive”. For the same compound, the Potency [4] was “inactive” and the Potency [5] was “inactive”.
For `C[N+]1(C)C2CC[C@H]1CC(OC(=O)C(O)c1ccccc1)C2` (stereo partly drawn), the Potency [1] was “inactive”, the Potency [2] was “inactive” and the Potency [3] was “inactive”. For the same compound, the Potency [4] was “inactive” and the Potency [5] was “inactive”.
In the case of `CC(C)[C@@H](C)/C=C/[C@@H](C)[C@H]1CC[C@H]2/C(=C/C=C3\C[C@@H](O)CC[C@@H]3C)CCC[C@]12C`, the Potency [1] is reported as “inactive”, the Potency [2] is reported as “inactive” and the Potency [3] is reported as “inactive”. For the same compound, the Potency [4] was “inactive” and the Potency [5] was “inactive”.
In the case of `CCCCC[C@H](O)/C=C/[C@@H]1[C@@H](C/C=C/CCCC(=O)O)[C@@H](O)C[C@H]1O`, the activity change, negative = inhibition [6] is reported as -6.41%.
In the case of `O=S(O)CNc1ccc(S(=O)(=O)c2ccc(NCS(=O)O)cc2)cc1`, the Potency [1] is reported as “inactive”, the Potency [2] is reported as “inactive” and the Potency [3] is reported as “inactive”. The Potency [4] was “inactive”, the Potency [5] was “inactive” and the activity change, negative = inhibition [6] was 3.29%.
With `CC(C(=O)O)c1ccc(C2CCCCC2)c2ccccc12` (stereo not drawn) the Potency [1] was “inactive”, the Potency [2] was “inactive” and the Potency [3] was “inactive”. For the same compound, the Potency [4] was “inactive”, the Potency [5] was “inactive” and the activity change, negative = inhibition [6] was -4.82%.
In the case of `CNC(=O)C[C@@H](N)C(=O)N[C@@H](C(=O)N[C@@H]1C(=O)N2[C@@H]1SC(C)(C)[C@@H]2C(=O)O)c1ccc(O)cc1`, the Potency [1] is reported as “inactive”, the Potency [2] is reported as “inactive” and the Potency [3] is reported as “inactive”. The Potency [4] was “inactive”, the Potency [5] was “inactive” and the activity change, negative = inhibition [6] was -19.8%.
With `CCOC(=O)CN[C@@H](C(=O)N1CC[C@H]1C(=O)NCc1ccc(/C(N)=N/O)cc1)C1CCCCC1` the Potency [1] was “inactive”, the Potency [2] was “inactive” and the Potency [3] was “inactive”. For the same compound, the Potency [4] was “inactive”, the Potency [5] was “inactive” and the activity change, negative = inhibition [6] was -19.7%.
In the case of `O=C[C@H](O)[C@@H](O)[C@H](O)[C@H](O)CO`, the Potency [1] is reported as “inactive”, the Potency [2] is reported as “inactive” and the Potency [3] is reported as “inactive”. The Potency [4] was “inactive”, the Potency [5] was “inactive” and the Potency [6] was “inactive”.
For `CCCCCCCCCCCCCCCCOc1nc2ccc(C)cc2c(=O)o1`, the Potency [1] was “inactive”, the Potency [2] was “inactive” and the Potency [3] was “inactive”. For the same compound, the Potency [4] was “inactive”, the Potency [5] was “inactive” and the activity change, negative = inhibition [6] was -28.4%.
With `CC[C@H]1OC(=O)C[C@@H](O)[C@H](C)[C@@H](O[C@@H]2O[C@H](C)[C@@H](O[C@H]3C[C@@](C)(O)[C@@H](O)[C@H](C)O3)[C@H](N(C)C)[C@H]2O)[C@@H](CC=O)C[C@@H](C)C(=O)/C=C/C(C)=C/[C@@H]1CO[C@@H]1O[C@H](C)[C@@H](O)[C@@H](OC)[C@H]1OC` the Potency [1] was “inactive”, the Potency [2] was “inactive” and the Potency [3] was “inactive”. The Potency [4] was “inactive”, the Potency [5] was “inactive” and the Potency [6] was “inactive”.
